This is an account of results in PubChem BioAssay (NCATS).

Test [1] in a line: Quantitative High-Throughput drug screen in 47 multiple myeloma cell lines against the NCATS MIPE library collection: JJN3_DSMZ cell viability assay (AID 1918966; also: nearly all actives have a fitted effect of over 50% in size). The essentials: (§1)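 CellTiter-Glo luminescence (ATP) after 48 h compound exposure, 37C/5% CO2; 500 cells/well; MIPE 4.0 approved/investigational drugs pinned in; DMSO = 100%, media only = 0% viability.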
A short description of test [2]: Quantitative High-Throughput drug screen in 47 multiple myeloma cell lines against the NCATS MIPE library collection: H1112_PLB cell viability assay (AID 1918967; also: nearly all actives have a fitted effect of over 30% in size). In a few lines:
as §1

Test [3] is described as follows: Quantitative High-Throughput drug screen in 47 multiple myeloma cell lines against the NCATS MIPE library collection: Karpas25_ECACC cell viability assay (AID 1918968; also: nearly all actives have a fitted effect of over 35% in size). The essentials:
as §1

The nature of test [4]: Quantitative High-Throughput drug screen in 47 multiple myeloma cell lines against the NCATS MIPE library collection: KMS27_JCRB cell viability assay (AID 1918970). Also: nearly all actives have a fitted effect of over 30% in size. In a few lines:
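ATP-based viability (CellTiter-Glo luminescence) is measured in cells treated 48 h with approved and investigational drugs at 37 °C. Controls are DMSO-only wells for full viability and media-only wells for none.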

Test [5] is described as follows: Quantitative High-Throughput drug screen in 47 multiple myeloma cell lines against the NCATS MIPE library collection: KMS12BM_JCRB cell viability assay (AID 1918971). Also: nearly all actives have a fitted effect of over 35% in size. In a few lines: as §1
Test [6] is described as follows: Quantitative High-Throughput drug screen in 47 multiple myeloma cell lines against the NCATS MIPE library collection: KMS26_JCRB cell viability assay (AID 1918975). Also: nearly all actives have a fitted effect of over 45% in size. The essentials:
as §1

The nature of test [7]: Quantitative High-Throughput drug screen in 47 multiple myeloma cell lines against the NCATS MIPE library collection: MMM1_PLB cell viability assay (AID 1918976). Also: nearly all actives have a fitted effect of over 35% in size. The essentials:
(§2)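 MIPE 4.0 approved/investigational drugs; 500 cells/well; 48 h 37 °C humidified 5% CO2; CTG luminescence readout; DMSO = 100%, media = 0% viability.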

The nature of test [8]: Quantitative High-Throughput drug screen in 47 multiple myeloma cell lines against the NCATS MIPE library collection: NCIH929_DSMZ cell viability assay (AID 1918978). Also: nearly all actives have a fitted effect of over 35% in size. The essentials: as §2
Test [9] is described as follows: Quantitative High-Throughput drug screen in 47 multiple myeloma cell lines against the NCATS MIPE library collection: MM1S_ATCC cell viability assay (AID 1918980). Also: nearly all actives have a fitted effect of over 45% in size. In a few lines:
as §2

Test [10] in a line: Quantitative High-Throughput drug screen in 47 multiple myeloma cell lines against the NCATS MIPE library collection: LP1_DSMZ cell viability assay (AID 1918982). Also: nearly all actives have a fitted effect of over 35% in size. The essentials:
as §2

Test [11] in a line: Quantitative High-Throughput drug screen in 47 multiple myeloma cell lines against the NCATS MIPE library collection: KMS28PE_JCRB cell viability assay (AID 1918983). Also: nearly all actives have a fitted effect of over 35% in size. The essentials:
as §2

Test [12] can be described thus: Quantitative High-Throughput drug screen in 47 multiple myeloma cell lines against the NCATS MIPE library collection: KMS34_JCRB cell viability assay (AID 1918985). Also: nearly all actives have a fitted effect of over 40% in size. The essentials:
as §2

Test [13] in a line: Quantitative High-Throughput drug screen in 47 multiple myeloma cell lines against the NCATS MIPE library collection: OCIMY7_PLB cell viability assay (AID 1918987). Also: nearly all actives have a fitted effect of over 65% in size. In a few lines:
as §2

A short description of test [14]: Quantitative High-Throughput drug screen in 47 multiple myeloma cell lines against the NCATS MIPE library collection: KMS12PE_JCRB cell viability assay (AID 1918972). Also: nearly all actives have a fitted effect of over 30% in size. In a few lines: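 Approved and investigational drugs from MIPE 4.0 were added by pin tool to 500 cells per well. After 48 hours at 37C, ATP-based CellTiter-Glo luminescence indicated remaining viability.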

The nature of test [15]: Quantitative High-Throughput drug screen in 47 multiple myeloma cell lines against the NCATS MIPE library collection: KMS20_JCRB cell viability assay (AID 1918973). Also: nearly all actives have a fitted effect of over 45% in size. In a few lines:
as §1

A short description of test [16]: Quantitative High-Throughput drug screen in 47 multiple myeloma cell lines against the NCATS MIPE library collection: OCIMY1_PLB cell viability assay (AID 1918979). Also: nearly all actives have a fitted effect of over 35% in size. In a few lines: as §2
Test [17] can be described thus: Quantitative High-Throughput drug screen in 47 multiple myeloma cell lines against the NCATS MIPE library collection: L363_DSMZ cell viability assay (AID 1918984). Also: nearly all actives have a fitted effect of over 40% in size. The essentials:
as §2

Test [18] can be described thus: Quantitative High-Throughput drug screen in 47 multiple myeloma cell lines against the NCATS MIPE library collection: MM1R_ATCC cell viability assay (AID 1918981). Also: nearly all actives have a fitted effect of over 35% in size. The essentials:
as §2

Test [19] is described as follows: Quantitative High-Throughput drug screen in 47 multiple myeloma cell lines against the NCATS MIPE library collection: KMS21BM_JCRB cell viability assay (AID 1918974). The settings on record: ATP luminescence, 48 h; viability: at 45.8 µM (top of the series). In a few lines:
as §1

The nature of test [20]: Quantitative High-Throughput drug screen in 47 multiple myeloma cell lines against the NCATS MIPE library collection: MOLP8_DSMZ cell viability assay (AID 1918977). Also: nearly all actives have a fitted effect of over 45% in size. In a few lines: as §2

Inconclusive results are not listed. Calls of active or inactive are those of the source. Calls follow the shape of the dose curve; as a rule, active = well fitted curve in the direction sought with a large enough effect; inconclusive = small, poorly fitted or top-dose-only effect, or another doubt; inactive = no such curve, though single readings can be large; an effect the other way counts as inactive or inconclusive.
Potency is read from the fitted curve at half-maximal effect.

As to `CC=C(C)C(=O)O[C@H]1C(C)=C2[C@@H]3OC(=O)[C@@](C)(O)[C@@]3(O)[C@@H](OC(=O)CCC)C[C@](C)(OC(C)=O)[C@@H]2[C@@H]1OC(=O)CCCCCCC`, the Potency in [1] is 0.0469 µM (active); in test [2], 526 nM (active); in test [3], 0.0833 µM (active); in test [5] it was 0.0418 µM (active); in test [6] it was 0.0296 µM (active); in test [7], 23.5 nM (active). The Potency was 0.332 µM (active) in test [8]; 18.7 nM (active) in test [9]; 0.0296 µM (active) in [10]; 0.132 µM (active) in [11]; 0.0166 µM (active) in test [12]; 264 nM (active) in [13]. Further, in [4], the Potency entry was “inactive”.

In the case of `N#C[C@H](O[C@@H]1O[C@H](CO[C@@H]2O[C@H](CO)[C@H](O)[C@H](O)[C@H]2O)[C@H](O)[C@H](O)[C@H]1O)c1ccccc1`, the Potency in [2] is 26400 nM (active); in test [3] it was 18.7 µM (active); in test [4] it was 6.62 µM (active); in [5], 20.9 µM (active); in test [14] it was 7.43 µM (active); in [15], 18.7 µM (active). For the same compound, the Potency is 20.9 µM (active) in test [6]; 23.5 µM (active) in [8]; 23.5 µM (active) in test [11]; 8.33 µM (active) in [12]; 10500 nM (active) in test [13].

On to `Cc1[nH]nc2ccc(-c3cncc(OC[C@@H](N)Cc4c[nH]c5ccccc45)c3)cc12`, for which the Potency in [2] was 935 nM (active); in [3], 2.35 µM (active); in test [5], 2.64 µM (active); in test [15] it was 1.18 µM (active); in test [6], 1.18 µM (active); in test [8], 1.05 µM (active). Also, the Potency in test [16] is 1.87 µM (active); in test [9], 833 nM (active); in test [10], 1.66 µM (active); in test [11], 0.833 µM (active); in test [12] it was 1.32 µM (active); in test [13], 26.4 nM (active). Besides, the Potency entry in test [4], in [14] and in [17] was “inactive” each time.

In the case of `O=c1cccc2n1CC1CNC[C@H]2C1`, the Potency entry in [1], in test [5], in [6], in test [18], in test [10] and in test [11] was “inactive” each time. The Potency result in test [12] is “inactive”. Also, the Potency in [3] is 23.5 µM (active); in [15] it was 11.8 µM (active).

Take `CC(C)[C@]12O[C@@H]1[C@@H]1O[C@]13[C@]1(O[C@H]1C[C@@H]1C4=C(CC[C@@]13C)C(=O)OC4)[C@H]2O`: the Potency entry in test [2], in test [3], in test [4], in test [5], in test [14] and in [15] was “inactive” throughout. The Potency result in [19], in [6], in [20], in [8], in [18] and in test [10] was “inactive” each time. Moreover, the Potency result in [11], in test [17], in test [12] and in test [13] was “inactive” each time.

Turning to `O=S(=O)(CC1CS1)c1ccc(Oc2ccccc2)cc1` (stereo unspecified), the Potency in [1] was 11.8 µM (active); in test [3], 16.6 µM (active); in test [5], 26.4 µM (active); in [15] it was 14.8 µM (active); in test [6], 26.4 µM (active); in test [20] it was 16.6 µM (active). Further, the Potency in test [8] was 16.6 µM (active); in test [13], 5260 nM (active).

Turning to `COC[C@H]1OC(=O)c2coc3c2[C@@]1(C)C1=C(C3=O)[C@@H]2CC[C@H](O)[C@@]2(C)C[C@@H]1OC(C)=O`, the Potency is 1050 nM (active) in test [2]; 0.264 µM (active) in test [3]; 4.69 µM (active) in test [4]; 3.32 µM (active) in test [5]; 6.62 µM (active) in [14]; 5.26 µM (active) in test [15]. Moreover, the Potency in [6] is 3.32 µM (active); in test [8], 0.209 µM (active); in test [9], 2350 nM (active); in test [18], 0.332 µM (active); in [11], 1.32 µM (active); in test [17], 2.35 µM (active). Further, the Potency was 2.09 µM (active) in [12] and 418 nM (active) in [13].

As for `CN1[C@H]2CC(O)C[C@H]1[C@H]1O[C@H]12` (stereo partly specified), the Potency was 18.7 µM (active) in test [1]; 16600 nM (active) in test [2]; 5.9 µM (active) in [3]; 18.7 µM (active) in test [5]; 11.8 µM (active) in [15]; 16.6 µM (active) in [6]. Further, the Potency in test [20] was 13.2 µM (active); in [8] it was 2.64 µM (active); in test [10], 18.7 µM (active); in [11] it was 20.9 µM (active); in [12] it was 18.7 µM (active); in test [13], 3320 nM (active). The Potency result in test [4] and in test [17] was “inactive” throughout.

With `CC(N[C@H]1C[C@H]1c1ccccc1)c1ccc2c(c1)OCCO2` (stereo partly specified), the Potency entry in test [2], in test [3], in test [4], in test [14], in test [8] and in test [16] was “inactive” in each case. For the same compound, the Potency entry in test [18] and in [10] was “inactive” throughout. The Potency was 1.87 µM (active) in [5], 0.001 µM (active) in [15], 5.26 µM (active) in test [6] and 0.469 µM (active) in test [11].

With `CCN1CCN(C(=O)Cc2ccc(Nc3ncc(F)c(Nc4ccc(C(=O)Nc5ccccc5Cl)cc4)n3)cc2)CC1`, the Potency in [2] is 6620 nM (active); in test [3] it was 2.35 µM (active); in test [4] it was 2.96 µM (active); in test [5], 7.43 µM (active); in [14], 1.05 µM (active); in [15] it was 1.18 µM (active). In addition, the Potency in test [6] was 8.33 µM (active); in test [8], 2.64 µM (active); in test [16], 7.43 µM (active); in [18] it was 5.9 µM (active); in test [10] it was 8.33 µM (active); in [11], 14.8 µM (active). Moreover, the results for the Potency in [17], in test [12] and in [13] were 1.87 µM (active), 4.18 µM (active) and 526 nM (active), respectively.

For `COc1ccc(N(C(=O)Oc2c(C)cccc2C)c2ccnc(Nc3ccc(N4CCN(C)CC4)cc3)n2)c(OC)c1`, the Potency in [1] is 18.7 µM (active); in test [2] it was 372 nM (active); in test [3], 2.64 µM (active); in [4], 2.96 µM (active); in test [5] it was 1.48 µM (active); in test [19] it was 235 nM (active). Further, the Potency in test [6] is 1.48 µM (active); in test [7], 3720 nM (active); in [11], 18.7 µM (active); in test [12] it was 1.05 µM (active).

With `C[C@@H]1O[C@@H](O[C@@H]2C=C3CC[C@@H]4[C@@H](CC[C@]5(C)[C@H](c6ccc(=O)oc6)CC[C@@]45O)[C@@]3(C)CC2)[C@H](O)[C@H](O)[C@H]1O`, the Potency is 41.8 nM (active) in [2]; 0.0235 µM (active) in test [3]; 0.0083 µM (active) in test [4]; 0.0187 µM (active) in test [5]; 0.0187 µM (active) in test [15]; 26.4 nM (active) in test [19]. The Potency is 0.0418 µM (active) in test [6]; 0.0469 µM (active) in test [8]; 29.6 nM (active) in test [9]; 0.0066 µM (active) in [10]; 0.0166 µM (active) in test [11]; 0.0083 µM (active) in test [17]. The Potency is 0.0332 µM (active) in test [12] and 13.2 nM (active) in test [13].
